Data published in PubChem BioAssay AID1852 (Sanford-Burnham Center for Chemical Genomics, 2009).
In all, about 2,500 compounds went through this assay and about 1,100 (44%) were called active. So high a share suggests a set chosen from earlier hits. Some of the results follow. A number with no mark means an inactive call.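 Rule for the calls: active = inhibition above 50% at 4 µM in the single-point screen; inactive = inhibition of 50% or less.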

Experiment: TNF-a-driven NF-kB reporter inhibitors, primary screen, selectivity assay for NOD1/NOD2 signaling inhibitor project, cell-based, HEK293T NF-kB-Luc, luminescence (AID 1852)
Conditions: TNF-a induced, 14 h, at 4 µM, active compounds read high

Question: For `Cc1cccc(C(=O)NNC2=C(C(=O)C(F)(F)F)CCC2)c1O`, which inhibition is on record?
Answer: 93.3% (active)

Question: With `CC1CCc2c(sc(NC(=O)CSc3ncn[nH]3)c2C#N)C1` (stereo unspecified) as the compound, how does the inhibition read?
Answer: 68.2% (active)

Question: With `Cc1ccc(C(=O)N2CCN(c3ccc(F)cc3)CC2)cc1S(=O)(=O)N1CCCCC1` as the compound, how does the inhibition read?
Answer: 43.8%

Question: Which inhibition does the source give for `CCCNc1c(NS(=O)(=O)c2ccc3c(c2)CCCC3)c(=O)oc2ccccc12` here?
Answer: -3.6%

Question: With `O=C(Nc1cccc(C(=O)O)c1)Nc1ccccc1Cl` as the compound, how does the inhibition read?
Answer: -17.8%

Question: With `COc1ccc(C(=O)NC(=C(Cl)Cl)S(=O)(=O)c2ccc(C)cc2)cc1` as the compound, how does the inhibition read?
Answer: -46.2%

Question: Which inhibition does the source give for `CC1CCN(c2ccc(-c3cccc(NC(=O)C(F)(F)F)c3)nn2)CC1` here?
Answer: -170%

Question: With `Cc1ccc(C)c(SCC(=O)OC/C(O)=C(\C#N)c2nc3ccccc3[nH]2)c1` as the compound, how does the inhibition read?
Answer: 52.5% (active)

Question: For `Brc1cccc(CSc2nnc(-c3ccncc3)o2)c1`, which inhibition is on record?
Answer: 44.3%

Question: With `COc1cccc(/C=N/NC(=O)CNC(=O)C(c2ccccc2)c2ccccc2)c1O` as the compound, how does the inhibition read?
Answer: 92.3% (active)

Question: With `Fc1cc(F)c2nc(Nc3nc4c(F)cccc4s3)sc2c1` as the compound, how does the inhibition read?
Answer: -17.5%

Question: With `O=C(CCl)N1c2ccccc2OCC1c1ccccc1` (stereo unspecified) as the compound, how does the inhibition read?
Answer: 62.2% (active)

Question: With `CCOC(=O)c1ccc(NC(=O)c2ccc(CN3CCc4ccccc4C3)cc2)cc1` as the compound, how does the inhibition read?
Answer: 46.3%

Question: For `Cc1ccccc1/C=C1\Sc2ccc(C(=O)N3CCN(c4ccccn4)CC3)cc2N(C)C1=O`, which inhibition is on record?
Answer: 22.2%

Question: Which inhibition does the source give for `Cc1ccc(NC(=O)Nc2cccc([N+](=O)[O-])c2)cc1F` here?
Answer: -50.5%

Question: For `Fc1ccc(Sc2nc(-c3ccccc3)nnc2C(F)(F)F)cc1`, which inhibition is on record?
Answer: 40.3%

Question: Which inhibition does the source give for `O=C(Nc1nc(-c2ccccc2)cs1)C1CCCN(S(=O)(=O)c2ccccc2)C1` (stereo unspecified) here?
Answer: 87.9% (active)

Question: Which inhibition does the source give for `Cc1ccc(-n2[nH]c(C)c(/C=N/Nc3ccc([N+](=O)[O-])cc3[N+](=O)[O-])c2=O)cc1C` here?
Answer: 83.2% (active)

Question: For `Cc1nn(Cc2ccccc2)c(Cl)c1C(=O)OC(C)C#N` (stereo unspecified), which inhibition is on record?
Answer: 40.7%

Question: For `CCCCCCCCn1c2c(c(=N)c3c1CCC3)CCCC2`, which inhibition is on record?
Answer: 79.5% (active)

Question: With `CCc1nc(N2CCN(C(=O)CCl)CC2)c2c3c(sc2n1)CC(C)CC3` (stereo unspecified) as the compound, how does the inhibition read?
Answer: 35.2%

Question: With `CC[C@@H](C)[C@H](NC(=O)OC(C)(C)C)c1nnc(S(=O)(=O)Cc2cc(C)ccc2C)o1` as the compound, how does the inhibition read?
Answer: 38.2%

Question: With `COC(=O)CCS(=O)(=O)c1nc(-c2ccccc2)cc(C(F)(F)F)n1` as the compound, how does the inhibition read?
Answer: 55.5% (active)

Question: With `C[n+]1c2n(c3ccccc31)N=C(c1cc(C(C)(C)C)c(O)c(C(C)(C)C)c1)CS2` as the compound, how does the inhibition read?
Answer: 82.3% (active)

Question: Which inhibition does the source give for `CC1Cc2cc(S(=O)(=O)N3CCN(c4ccc(Cl)cc4)CC3)ccc2N1C(=O)C1CC1` (stereo unspecified) here?
Answer: 8.4%

Question: Which inhibition does the source give for `Cc1ccc(OC(F)F)c(NC(=O)Nc2cccc(C(F)(F)F)c2)c1` here?
Answer: 8.9%

Question: With `COc1nc(Nc2nc3ccccc3c(=O)[nH]2)nc2ccc(C)cc12` as the compound, how does the inhibition read?
Answer: 67.4% (active)

Question: For `Cn1ncc([N+](=O)[O-])c1C(=O)Nc1ccc(-c2ccccc2)cc1`, which inhibition is on record?
Answer: -39.7%

Question: Which inhibition does the source give for `O=C(Nc1nnc(-c2ccccc2Cl)o1)c1ccc(S(=O)(=O)N2CCCCCC2)cc1` here?
Answer: 93.9% (active)

Question: For `COc1cc(OC)cc(-c2nnc(NC(=O)c3ccc4c(c3)OCCO4)o2)c1`, which inhibition is on record?
Answer: 105% (active)

Question: With `Cc1[nH]n(-c2ccccc2)c(=O)c1/C=N/NC(=O)c1cccc(F)c1` as the compound, how does the inhibition read?
Answer: -0.8%

Question: For `Cc1ccc(S(=O)(=O)n2c(N)nc3ccccc32)cc1`, which inhibition is on record?
Answer: -1.7%

Question: With `O=C(N/N=C/c1ccc([N+](=O)[O-])o1)c1cc2ccccc2o1` as the compound, how does the inhibition read?
Answer: 52.9% (active)

Question: Which inhibition does the source give for `Cc1nc([N+](=O)[O-])c(Sc2nc3ccc([N+](=O)[O-])cc3[nH]2)n1Cc1ccccc1` here?
Answer: 38%

Question: Which inhibition does the source give for `Cc1nc2ccc(NC(=O)c3cccc(S(=O)(=O)N(C)c4ccccc4)c3)cc2s1` here?
Answer: 53.4% (active)

Question: For `CCc1nnc(NC(=O)c2ccc(Cl)c(S(=O)(=O)N3CCc4ccccc43)c2)s1`, which inhibition is on record?
Answer: 53.5% (active)

Question: Which inhibition does the source give for `OCCCNc1nccc(-c2cc(Nc3cccc(Cl)c3)ncn2)n1` here?
Answer: 98.2% (active)

Question: With `O=C(COc1cccc2ccccc12)Nc1ccc(Cl)cc1C(=O)O` as the compound, how does the inhibition read?
Answer: -62.6%

Question: With `COc1ccccc1/C=C/C(=O)c1c2c(c(C)[nH]c1=O)CCCC2` as the compound, how does the inhibition read?
Answer: 80.6% (active)

Question: Which inhibition does the source give for `N#Cc1c(NC(=O)CSc2ncn[nH]2)sc2c1CCCCC2` here?
Answer: 73.9% (active)

Question: With `Cc1ccc2oc(/N=C(\N)NC(=O)C(C)(C)C)nc2c1` as the compound, how does the inhibition read?
Answer: 40.4%

Question: Which inhibition does the source give for `COC(=O)c1ccc(Nc2c([N+](=O)[O-])c(=O)oc3ccccc23)cc1` here?
Answer: 99.5% (active)

Question: Which inhibition does the source give for `CCC1C/C(=C\c2cc(OC)c(OC)cc2OC)C(=O)/C(=C/c2cc(OC)c(OC)cc2OC)C1` (stereo unspecified) here?
Answer: 36.6%

Question: For `COc1ccc(C)cc1NC(=O)C1CCN(S(=O)(=O)c2cccc3nonc23)CC1`, which inhibition is on record?
Answer: 94.5% (active)

Question: Which inhibition does the source give for `COC(=O)C(=Cc1ccc(OCc2ccc([N+](=O)[O-])cc2)c(OC)c1)C(=O)OC` here?
Answer: 18%

Question: Which inhibition does the source give for `COc1ccc(-n2cc(-c3ccccc3)c3c(N4CCOCC4)ncnc32)cc1` here?
Answer: 12.7%

Question: For `O=C(CCl)Nc1ccc(Sc2ccc(NC(=O)CCl)cc2)cc1`, which inhibition is on record?
Answer: 81.3% (active)

Question: Which inhibition does the source give for `CC(C)(C)c1nc(SCC(=O)Nc2nc3c(s2)CCCC3)c2ccccc2n1` here?
Answer: -17.1%

Question: With `CC(C(=O)N1CCN(c2ccccc2F)CC1)c1ccc([N+](=O)[O-])cc1` (stereo unspecified) as the compound, how does the inhibition read?
Answer: -32.5%

Question: Which inhibition does the source give for `Brc1ccc2ncnc(Nc3cccc4ccccc34)c2c1` here?
Answer: 104% (active)

Question: For `N#C/C(=C(/O)COC(=O)CSc1ccc(Cl)cc1)c1nc2ccccc2[nH]1`, which inhibition is on record?
Answer: 93.2% (active)

Question: Which inhibition does the source give for `COc1ccc(-c2nnc(NC(=O)c3ccc([N+](=O)[O-])o3)o2)c(OC)c1` here?
Answer: 49.5%

Question: For `CCN1C/C(=C/c2ccc(OC)c(O)c2)C(=O)/C(=C/c2ccc(OC)c(O)c2)C1`, which inhibition is on record?
Answer: 101% (active)

Question: With `COc1ccc(S(=O)(=O)NCC2CCCN(Cc3cccnc3)C2)cc1` (stereo unspecified) as the compound, how does the inhibition read?
Answer: -9.5%

Question: For `CN(C)/C=C/c1c([N+](=O)[O-])c2ccc(O)cc2n1-c1ccccc1`, which inhibition is on record?
Answer: 83.5% (active)

Question: With `Cc1ccc(C(=O)NC(=S)N(C)C2CCCCC2)cc1Br` as the compound, how does the inhibition read?
Answer: 106% (active)

Question: With `O=C1/C(=C/c2cccc([N+](=O)[O-])c2)CCc2ccccc21` as the compound, how does the inhibition read?
Answer: -28.5%

Question: For `CN(C)S(=O)(=O)c1cccc(NC(=O)c2ccc(COc3ccccc3)cc2)c1`, which inhibition is on record?
Answer: 80.7% (active)

Question: With `Cc1cc(C(=O)CSc2nnc(-c3ccco3)o2)c(C)n1-c1ccc2c(c1)OCCO2` as the compound, how does the inhibition read?
Answer: 10.1%

Question: With `CCOc1ccc(-c2csc3ncn(-c4ccc(OC)cc4)c(=O)c23)cc1` as the compound, how does the inhibition read?
Answer: 44%

Question: With `CN1C(=O)/C(=C/c2cc(N=Nc3ccccc3)ccc2O)SC1=S` as the compound, how does the inhibition read?
Answer: 98.2% (active)

Question: Which inhibition does the source give for `Cc1cc(-c2ccc(C)c(S(=O)(=O)N3CCN(c4ccc(F)cc4)CC3)c2)on1` here?
Answer: 41%

Question: For `COc1ccc(S(=O)(=O)Nc2cc(SCC(=O)O)c(O)c3ccccc23)cc1`, which inhibition is on record?
Answer: 98.3% (active)

Question: With `NC(=O)c1nsc(C(=O)N(c2ccccc2)C(C(=O)NCc2ccc(F)cc2)c2ccco2)c1N` (stereo unspecified) as the compound, how does the inhibition read?
Answer: -11.7%

Question: For `CN(C)c1ccnc2sc(C(N)=O)c(N)c12`, which inhibition is on record?
Answer: 83.5% (active)

Question: For `O=C(Nc1ccc(N2CCN(C(=O)c3ccccc3)CC2)cc1)c1ccc([N+](=O)[O-])o1`, which inhibition is on record?
Answer: 25.2%
